In the assay the target is Chromo domain-containing protein 1 (Saccharomyces cerevisiae (strain ATCC 204508 / S288c) (Baker's yeast)) (UniProt P32657). In words: ScCHD-1 Enzyme Inhibition Assay. As to conditions: 30 µM. In kind it is functional. More on the design: scale not given: in the data most compounds retested in dose-response had high values.
Chain of Chromo domain-containing protein 1 (Saccharomyces cerevisiae (strain ATCC 204508 / S288c) (Baker's yeast)) (P32657 whole entry, the tested form may be a part): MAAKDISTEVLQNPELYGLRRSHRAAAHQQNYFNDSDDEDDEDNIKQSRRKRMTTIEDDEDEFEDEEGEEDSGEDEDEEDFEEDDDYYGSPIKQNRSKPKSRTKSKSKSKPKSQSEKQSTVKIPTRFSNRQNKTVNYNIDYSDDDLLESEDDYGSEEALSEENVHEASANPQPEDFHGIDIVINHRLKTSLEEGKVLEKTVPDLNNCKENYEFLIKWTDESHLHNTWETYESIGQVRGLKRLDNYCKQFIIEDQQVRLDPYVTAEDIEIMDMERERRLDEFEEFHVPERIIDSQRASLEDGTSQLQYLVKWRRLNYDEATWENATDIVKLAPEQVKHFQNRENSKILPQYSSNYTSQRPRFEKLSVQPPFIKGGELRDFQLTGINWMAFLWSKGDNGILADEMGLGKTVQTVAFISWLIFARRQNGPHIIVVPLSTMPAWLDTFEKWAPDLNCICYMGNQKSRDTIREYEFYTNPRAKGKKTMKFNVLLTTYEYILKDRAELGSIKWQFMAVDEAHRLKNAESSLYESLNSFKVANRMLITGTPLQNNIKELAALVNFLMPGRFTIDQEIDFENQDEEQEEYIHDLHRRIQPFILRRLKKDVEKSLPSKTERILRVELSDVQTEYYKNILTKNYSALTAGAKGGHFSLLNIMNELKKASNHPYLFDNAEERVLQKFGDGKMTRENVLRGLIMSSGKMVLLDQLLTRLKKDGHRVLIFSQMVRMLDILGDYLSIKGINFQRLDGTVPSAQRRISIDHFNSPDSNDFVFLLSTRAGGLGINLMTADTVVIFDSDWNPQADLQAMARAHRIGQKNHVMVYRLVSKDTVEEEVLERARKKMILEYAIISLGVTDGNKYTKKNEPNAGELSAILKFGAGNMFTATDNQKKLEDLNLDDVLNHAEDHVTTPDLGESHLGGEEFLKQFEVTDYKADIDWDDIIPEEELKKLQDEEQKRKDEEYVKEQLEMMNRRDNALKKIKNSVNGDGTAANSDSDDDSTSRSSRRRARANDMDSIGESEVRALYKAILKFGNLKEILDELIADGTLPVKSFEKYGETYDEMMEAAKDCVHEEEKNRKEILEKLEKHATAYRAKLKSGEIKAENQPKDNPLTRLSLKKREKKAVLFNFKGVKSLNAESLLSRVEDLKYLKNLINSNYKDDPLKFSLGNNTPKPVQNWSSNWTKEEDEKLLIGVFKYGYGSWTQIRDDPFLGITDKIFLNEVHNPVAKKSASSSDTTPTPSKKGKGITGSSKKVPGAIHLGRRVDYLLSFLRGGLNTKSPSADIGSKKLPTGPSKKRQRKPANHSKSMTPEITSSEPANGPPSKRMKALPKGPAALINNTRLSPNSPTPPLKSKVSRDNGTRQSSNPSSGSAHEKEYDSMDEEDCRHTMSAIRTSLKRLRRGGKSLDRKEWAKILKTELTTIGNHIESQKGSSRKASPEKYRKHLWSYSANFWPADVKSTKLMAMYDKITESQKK
`Cc1cnn(C2CCCN(C(=O)CCc3nccs3)C2)c1` (stereo not drawn): the Percent Effect was -3.34%.
As for `CC(C)NC(=O)N1CCC(n2ccc(C(F)(F)F)n2)CC1`, the Percent Effect was -2.82%.
On to `CC(=O)N1CCCN(C(=O)c2csc(-c3ccc(C)cc3C)n2)CC1`, for which the Percent Effect is -6.02%.
As for `O=C1NCC2(CCCN(CCc3ccccc3)C2)Oc2ccccc21` (stereo not drawn), the figure is -14.2%; as for `Cc1ccc(-c2cc(CNC(=O)N3CCC(CO)CC3)on2)cc1`, -4.09%; as for `CC(C)N1CCC(NCc2cccnc2N(C)Cc2ccccc2)CC1`, -5.77%.
As for `COCC1CN(C(=O)CNC(C)=O)Cc2ncnn2C1` (stereo not drawn), the figure is 0.679%; as for `CN1CCOC(CNCc2cccc(OCc3ccccn3)c2)C1` (stereo not drawn), -2.11%.
The value for `C=Cn1ncc(CN2C[C@@H]3CCCN3C[C@@H]2Cc2ccccc2)c1C` was -13%; that for `O=C(CCNS(=O)(=O)c1ccc2c(c1)CCCC2)NCc1ccoc1` was -6.46%; that for `CN(CCc1ccccc1)C1CCCN(Cc2nccn2C)C1` (stereo not drawn) was -8.68%.
Turning to `CC(=O)N1CCOCC2(CN(Cc3ccc(C)o3)CCO2)C1` (stereo not drawn), the Percent Effect was -4.82%.
The value for `O=c1cc(Cn2ccnc2)nc2n1CCCN(Cc1ccsc1)C2` was -8.3%; that for `O=C(Cc1ccccc1F)N1C[C@@H]2COC[C@]2(COc2cccnc2)C1` was -2.39%; that for `c1ccc(-c2cc(CN3CCC(c4ccn[nH]4)CC3)on2)cc1` was -3.02%.
The value for `CCc1nnc2n1CCN(Cc1csc(-c3ccsc3)n1)C2` was -0.47%; that for `Cc1cc(NC(=O)Cn2cc(C#N)c(=O)c3cc(Br)ccc32)no1` was 80.7%; that for `COCc1nc2cc(NCc3ccc(C)o3)ccc2o1` was -2.51%.

The values above are taken from ChEMBL document CHEMBL3988442, “University of Dundee, Small-Polar-MMV Screening Library” (2021).
